These results are taken from PubChem BioAssay (NCATS).

Records with an inconclusive call do not appear. Values without a mark were called inactive. Calls of active or inactive are those of the source. Unless noted, calls follow the shape of the dose curve; as a rule, active = well fitted curve in the direction sought with a large enough effect; inconclusive = small, poorly fitted or top-dose-only effect, or another doubt; inactive = no such curve, though single readings can be large; an effect the other way counts as inactive or inconclusive.

A short description of test [1]: qHTS for Inhibitors of Plasmodium falciparum (DD2) proliferation (AID 504314).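 Also: parasite DNA measured by SYBR Green fluorescence after red cell lysis; plate controls were DMSO vehicle for no effect and artemisinin wells for full effect.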 Put shortly: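 Fluorescence read-out (ex 485/em 535 nm) of SYBR Green-stained parasite DNA quantifies intraerythrocytic growth. Cultures at 0.3% parasitemia and 2.5% hematocrit were treated for 72 h; data normalized to DMSO and 0.29 uM artemisinin wells.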
(In general: qHTS replaces the single test concentration by a dilution series.)

A short description of test [2]: qHTS for Inhibitors of Plasmodium falciparum (GB4) proliferation (AID 504315).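 Also: 0% = DMSO vehicle and -100% = 0.29 µM artemisinin control; nearly all actives have a fitted effect of over 50% in size.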 Put shortly: (§1)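 Erythrocytes infected with P. falciparum line (0.3% parasitemia, 2.5% hematocrit final) incubated with compounds 72 h at 37 °C, 5% CO2; SYBR Green lysis buffer added, fluorescence read next day. Normalized to 0.29 uM artemisinin and DMSO.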
Test [3] can be described thus: qHTS for Inhibitors of Plasmodium falciparum (HB3) proliferation (AID 504318).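 Also: 0% = DMSO vehicle and -100% = artemisinin control; nearly all actives have a fitted effect of over 60% in size.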 In outline:
as §1

The nature of test [4]: qHTS for Inhibitors of Plasmodium falciparum (CP250) proliferation (AID 504320).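 Also: plate controls were DMSO vehicle for no effect and 0.29 µM artemisinin control for full effect.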 In outline:
as §1

For test [5], the target named is Atrial natriuretic peptide receptor 1 (Homo sapiens) (UniProt P16066). Kind of test: Natriuretic polypeptide receptor (hNpr1) antagonism - Pilot CMLD screen (AID 1347052; calls by dose curve;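 also: cGMP level read as GloSensor luciferase luminescence after agonist stimulation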; also: potency is read from the fitted curve at half-maximal effect).
Chain of Atrial natriuretic peptide receptor 1 (Homo sapiens) (P16066 whole entry, looked up): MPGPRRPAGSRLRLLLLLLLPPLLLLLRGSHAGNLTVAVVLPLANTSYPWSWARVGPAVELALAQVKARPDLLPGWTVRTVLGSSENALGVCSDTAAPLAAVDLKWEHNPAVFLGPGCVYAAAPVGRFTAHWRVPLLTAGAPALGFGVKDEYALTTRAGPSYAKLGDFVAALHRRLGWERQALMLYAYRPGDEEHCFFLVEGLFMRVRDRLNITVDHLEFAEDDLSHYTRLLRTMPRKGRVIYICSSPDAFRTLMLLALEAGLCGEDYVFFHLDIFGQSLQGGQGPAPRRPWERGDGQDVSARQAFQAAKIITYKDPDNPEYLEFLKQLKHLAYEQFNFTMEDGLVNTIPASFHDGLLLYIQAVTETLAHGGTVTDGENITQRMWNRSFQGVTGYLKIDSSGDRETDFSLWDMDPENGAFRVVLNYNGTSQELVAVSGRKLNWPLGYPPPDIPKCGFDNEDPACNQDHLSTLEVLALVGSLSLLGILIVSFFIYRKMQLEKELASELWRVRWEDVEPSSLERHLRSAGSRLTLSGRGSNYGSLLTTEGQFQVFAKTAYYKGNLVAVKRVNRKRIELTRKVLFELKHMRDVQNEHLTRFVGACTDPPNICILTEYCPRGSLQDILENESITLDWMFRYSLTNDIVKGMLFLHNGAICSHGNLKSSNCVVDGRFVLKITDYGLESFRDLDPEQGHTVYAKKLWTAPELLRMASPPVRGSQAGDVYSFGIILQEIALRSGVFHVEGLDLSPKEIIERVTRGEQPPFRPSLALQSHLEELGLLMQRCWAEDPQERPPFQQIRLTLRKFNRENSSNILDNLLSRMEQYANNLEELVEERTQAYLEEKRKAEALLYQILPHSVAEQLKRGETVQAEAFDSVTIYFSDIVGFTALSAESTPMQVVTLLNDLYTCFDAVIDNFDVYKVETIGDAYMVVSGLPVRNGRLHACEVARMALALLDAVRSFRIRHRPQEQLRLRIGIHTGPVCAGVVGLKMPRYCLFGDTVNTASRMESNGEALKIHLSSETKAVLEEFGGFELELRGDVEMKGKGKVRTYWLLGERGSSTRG

Regarding `CC(=O)OC[C@H]1O[C@H](CC=NO[C@@H](C)CN2CCCc3nc(C)c(C)cc32)C=C[C@@H]1OC(C)=O`, the Potency entry in test [1], in test [2], in test [3], in test [4] and in test [5] was “inactive” in each case.

For `C=CCN1C(=O)CC[C@@]23C1=NC(C(=O)OC)=C(C(=O)OC)[C@@H]2N(CC=C)c1ccccc13`, the Potency entry in test [1], in test [2], in test [3] and in test [4] was “inactive” throughout. In test [5], the Potency was 2370 nM (active).

With `COC[C@@H](OC(C)=O)[C@H]1OCc2ccccc2[C@@H]1C=Cc1ccccc1`, the Potency result in test [1], in test [2], in test [3], in test [4] and in test [5] was “inactive” in each case.

In the case of `COCCN1C(=O)NC(c2ccc(Br)cc2)C(C(C)=O)=C1C` (stereo not given), the Potency entry in test [1], in test [2], in test [3], in test [4] and in test [5] was “inactive” throughout.

On to `C=C(Br)CO[C@@H]1C=C[C@@H](c2ccccc2)O[C@@H]1COC`, for which the Potency result in test [1], in test [2], in test [3], in test [4] and in test [5] was “inactive” in each case.

Regarding `COC(=O)N1[C@H]2CC[C@@]3(C)C=C(C)O[C@]1(C)C3c1ccccc12`, the Potency entry in test [1], in test [2], in test [3], in test [4] and in test [5] was “inactive” throughout.

Regarding `C=CC[C@@H]1C=C[C@@H](Oc2ccc(OC)cc2)[C@H](COC(=O)c2ccc(Br)cc2)O1`, the Potency result in test [1], in test [2], in test [3], in test [4] and in test [5] was “inactive” throughout.

For the molecule `COC(=O)C1(C(=O)OC)C[C@@H]2CON=C2[C@@H]1c1ccccc1`, the Potency entry in test [1], in test [2], in test [3], in test [4] and in test [5] was “inactive” each time.

For the molecule `COc1ccc(-c2ccc3c(n2)CCCN3CC(O)CN2CCCc3nc(C)c(C)cc32)cc1` (stereo not given), the Potency result in test [1], in test [2], in test [3], in test [4] and in test [5] was “inactive” throughout.

`C#CC1(O)C2C=C(OC)C(=O)C1C(c1ccccc1)C2C` (stereo not given): the Potency result in test [1], in test [2], in test [3], in test [4] and in test [5] was “inactive” in each case.

Take `O=C(C=NO)NCCCCNC(=O)C=NO`: the Potency result in test [1], in test [2], in test [3], in test [4] and in test [5] was “inactive” each time.

Consider `CCC(=O)C[C@@H](NC(=O)OC)c1ccc(F)cc1`, for which the Potency result in test [1], in test [2], in test [3], in test [4] and in test [5] was “inactive” throughout.

As to `C=CC[C@@H]1C=CC(ON=CC[C@@H]2C=C[C@@H](OC(C)=O)[C@@H](COC(C)=O)O2)[C@H](CO)O1` (stereo not given in full), the Potency entry in test [1], in test [2], in test [3], in test [4] and in test [5] was “inactive” throughout.

Consider `CCN1C(=NCc2ccccc2)N[C@@H](c2ccccc2)[C@H](C(=O)OC)[C@H]1C`, for which the Potency entry in test [1], in test [2], in test [3], in test [4] and in test [5] was “inactive” throughout.

For `COc1ccc([C@]23Cc4cc(C#N)ccc4[C@H](O2)C2=C(CC4(CCCCC4)OC2=O)O3)cc1`, the Potency entry in test [1], in test [2], in test [3], in test [4] and in test [5] was “inactive” throughout.

For the molecule `COC(=O)N[C@H](C[N+](=O)[O-])c1cccc(C)c1`, the Potency entry in test [1], in test [2], in test [3], in test [4] and in test [5] was “inactive” in each case.

In the case of `C=CCN1C=C2C(=O)C(C)(OC(=O)C3CCCC3)C(=O)C=C2C=C1c1ccsc1` (stereo not given), the Potency result in test [1], in test [2], in test [3], in test [4] and in test [5] was “inactive” each time.

Turning to `CO[C@H](C1CCCCC1)[C@H](C)C=CCC(=O)OCCCc1ccccc1`, the Potency result in test [1], in test [2], in test [3], in test [4] and in test [5] was “inactive” throughout.

Consider `CCN1C(=NCc2ccco2)N[C@@H](c2ccccc2)[C@H](C(=O)OC)[C@H]1C`, for which the Potency entry in test [1], in test [2], in test [3], in test [4] and in test [5] was “inactive” in each case.

In the case of `COC(=O)CC=C1c2ccccc2[C@@H](NC(=O)OC)[C@@H]1C`, the Potency result in test [1], in test [2], in test [3], in test [4] and in test [5] was “inactive” each time.

On to `CCN(CCNC(=O)[C@H]1C=C(OC)C(=O)C[C@@H]2c3ccccc3C[C@]12C)C(C)=O`, for which the Potency entry in test [1], in test [2], in test [3], in test [4] and in test [5] was “inactive” in each case.

In the case of `CCN1C(=O)[C@@H]2[C@H]3[C@H](O)[C@H](O)CC(=NOC[C@@H](O)COCc4ccco4)[C@@H]3CC[C@H]2C1=O`, the Potency entry in test [1], in test [2], in test [3], in test [4] and in test [5] was “inactive” each time.

`N#CCCCS(=O)(=O)c1nnnn1-c1ccccc1`: the Potency entry in test [1], in test [2], in test [3], in test [4] and in test [5] was “inactive” throughout.

Turning to `CCCCC1=CC2=C(c3ccco3)C(=O)C(C)(OC(=O)c3ccc(OC)cc3)C(=O)C2=CN1c1ccc(OC)cc1` (stereo not given), the activity, negative = inhibition in test [1] is -0.773% [at 1.12 µM]. For the same molecule, the Potency result in test [2], in test [3], in test [4] and in test [5] was “inactive” throughout.

Consider `CC=C[C@@H]1Oc2ccc(OC)cc2N2C(=O)[C@H](C)[C@@H](OCOC)[C@H]12`, for which the Potency entry in test [1], in test [2], in test [3], in test [4] and in test [5] was “inactive” throughout.

As for `COC(=O)c1nnc(C(=O)NCc2ccccc2)c2[nH]c3ccccc3c12`, the Potency entry in test [1], in test [2], in test [3], in test [4] and in test [5] was “inactive” throughout.
